From PubChem BioAssay (EPA / NIEHS)
Calls of active or inactive are those of the source. The calls were made as follows: active = hit-call score of the fitted dose curve at least 0.9, where 1 is the maximum; inactive = score below 0.9.

How the values were obtained:
[1] = read-out: Tumor necrosis factor receptor superfamily member 6 (Homo sapiens) (UniProt P25445); test: LTEA_HepaRG_FAS: Life Technologies and Expression Analysis (LTEA) Assay for Fas cell surface death receptor (FAS) using HepaRG (AID 2283447); details: mRNA level, 48 h; actives raise or lower the signal
Outline: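 Differentiated HepaRG cells in serum-free induction medium were exposed 48 h to 8 half-log concentrations up to 100 uM in 0.5% DMSO, in duplicate. FAS mRNA was measured by qRT-PCR normalised to ACTB, GAPDH and POLR2A; bidirectional fit versus DMSO.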

[2] = read-out: Fatty acid synthase (Homo sapiens) (UniProt P49327); test: LTEA_HepaRG_FASN: Life Technologies and Expression Analysis (LTEA) Assay for Fatty Acid Synthase (FASN) using HepaRG (AID 2283448); details: mRNA level, 48 h; actives raise or lower the signal
Outline: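 Differentiated human HepaRG cells were exposed for 48 h in serum-free induction medium to eight half-log concentrations up to 100 uM in 0.5% DMSO, in duplicate. FASN mRNA was quantified by TaqMan qRT-PCR, normalized to ACTB/GAPDH/POLR2A, and fitted bidirectionally against DMSO.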

[3] = read-out: Cyclin D2 (CCND2), CCND2 (gene 894); test: LTEA_HepaRG_CCND2: Life Technologies and Expression Analysis (LTEA) Assay for Cyclin D2 (CCND2) using HepaRG (AID 2283449); details: mRNA level, 48 h; actives raise or lower the signal;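 also: CCND2 transcript measured by TaqMan qRT-PCR and normalised to three housekeeping genes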
Outline: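 Chemicals in 0.5% DMSO, eight half-log concentrations from 100 uM top, were applied in duplicate for 48 h to human HepaRG cells in serum-free induction medium. CCND2 mRNA by TaqMan qRT-PCR, normalised to ACTB/GAPDH/POLR2A; bidirectional fit versus DMSO.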

[4] = read-out: Cyclin Dependent Kinase Inhibitor 1A (CDKN1A), CDKN1A (gene 1026); test: LTEA_HepaRG_CDKN1A: Life Technologies and Expression Analysis (LTEA) Assay for Cyclin Dependent Kinase Inhibitor 1A (CDKN1A) using HepaRG (AID 2283450); details: mRNA level, 48 h; actives raise or lower the signal
Outline: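 Read-out is CDKN1A mRNA by TaqMan qRT-PCR, normalized to three housekeeping genes and fitted in both directions against the DMSO baseline. Human HepaRG cells were treated 48 h with test chemicals up to 100 uM in half-log steps, 0.5% DMSO.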

[5] = read-out: Cyclin D1 (CCND1), CCND1 (gene 595); test: LTEA_HepaRG_CCND1: Life Technologies and Expression Analysis (LTEA) Assay for Cyclin D1 (CCND1) using HepaRG (AID 2283451); details: mRNA level, 48 h; actives raise or lower the signal
Outline: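 HepaRG plated 48 h, medium switched to serum-free induction medium, chemicals added in duplicate (top 100 uM, half-log steps, 0.5% DMSO) for 48 h, cells lysed, RNA measured by TaqMan qRT-PCR.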

[6] = read-out: catalase (CAT), CAT (gene 847); test: LTEA_HepaRG_CAT: Life Technologies and Expression Analysis (LTEA) Assay for catalase (CAT) using HepaRG (AID 2283452); details: mRNA level, 48 h; actives raise or lower the signal
Outline: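 HepaRG cells in serum-free induction medium, 0.5% DMSO vehicle, exposed 48 h in duplicate over 8 half-log concentrations from 100 uM. CAT mRNA measured by qRT-PCR, normalized to ACTB, GAPDH, POLR2A; bidirectional fit versus DMSO.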

[7] = read-out: flavin-containing dimethylaniline monooxygenases 3 (FMO3), FMO3 (gene 2328); test: LTEA_HepaRG_FMO3: Life Technologies and Expression Analysis (LTEA) Assay for flavin-containing dimethylaniline monooxygenases 3 (FMO3) using HepaRG (AID 2283453); details: mRNA level, 48 h; actives raise or lower the signal
Outline: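 HepaRG, 48 h exposure, 8-pt half-log series from 100 uM, 0.5% DMSO vehicle, duplicates; FMO3 transcript by Fluidigm TaqMan qRT-PCR, housekeeping-normalized; gain/loss fit vs DMSO.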

[8] = read-out: Cytochrome P450 (CYP1A1), CYP1A1 (gene 1543); test: LTEA_HepaRG_CYP1A1: Life Technologies and Expression Analysis (LTEA) Assay for Cytochrome P450 (CYP1A1) using HepaRG (AID 2283454); details: mRNA level, 48 h; actives raise or lower the signal
Outline: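 HepaRG, 48 h post-plating switched to serum-free induction medium; 8-pt conc-response (top 100 uM, half-log, 0.5% DMSO), duplicates, 48 h. Lysis in RLT, TaqMan qRT-PCR for CYP1A1; gain or loss vs DMSO.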

[9] = read-out: CFLAR gene, CFLAR (gene 8837); test: LTEA_HepaRG_CFLAR: Life Technologies and Expression Analysis (LTEA) Assay for CFLAR gene using HepaRG (AID 2283455); details: mRNA level, 48 h; actives raise or lower the signal
Outline: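 Differentiated HepaRG cells in serum-free induction medium were exposed 48 h in duplicate to eight half-log concentrations up to 100 uM in 0.5% DMSO; mRNA measured by TaqMan qRT-PCR, normalized to ACTB, GAPDH, POLR2A; bidirectional fitting versus DMSO.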

[10] = read-out: Forkhead box O1 (FOXO1), FOXO1 (gene 2308); test: LTEA_HepaRG_FOXO1: Life Technologies and Expression Analysis (LTEA) Assay for Forkhead box O1 (FOXO1) using HepaRG (AID 2283456); details: mRNA level, 48 h; actives raise or lower the signal
Outline: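 Differentiated HepaRG cells, in serum-free induction medium with 0.5% DMSO, exposed 48 h in duplicate to 8-point half-log series from 100 uM. FOXO1 mRNA measured by TaqMan qRT-PCR, normalized to ACTB, GAPDH, POLR2A; bidirectional fit versus DMSO.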

[11] = read-out: growth arrest and DNA damage 45 (GADD45A), GADD45A (gene 1647); test: LTEA_HepaRG_GADD45A: Life Technologies and Expression Analysis (LTEA) Assay for growth arrest and DNA damage 45 (GADD45A) using HepaRG (AID 2283458); details: mRNA level, 48 h; actives raise or lower the signal
Outline: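 Differentiated HepaRG cells were exposed in duplicate for 48 h in serum-free induction medium to 8-point half-log concentrations up to 100 uM in 0.5% DMSO. GADD45A mRNA was measured by TaqMan qRT-PCR, normalized to ACTB, GAPDH and POLR2A, with bidirectional fitting versus DMSO.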

[12] = read-out: Forkhead box O3 (FOXO3), FOXO3 (gene 2309); test: LTEA_HepaRG_FOXO3: Life Technologies and Expression Analysis (LTEA) Assay for Forkhead box O3 (FOXO3) using HepaRG (AID 2283459); details: mRNA level, 48 h; actives raise or lower the signal
Outline: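 Differentiated human HepaRG cells, 48 h post-plating, exposed in duplicate for 48 h in serum-free induction medium; 8-point half-log series from 100 uM in 0.5% DMSO. FOXO3 mRNA by TaqMan qRT-PCR, normalized to ACTB/GAPDH/POLR2A; bidirectional fit versus DMSO.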

[13] = read-out: ABC Transporter (ABCB1), ABCB1 (gene 5243); test: LTEA_HepaRG_ABCB1: Life Technologies and Expression Analysis (LTEA) Assay for ABC Transporter (ABCB1) using HepaRG (AID 2283460); details: mRNA level, 48 h; actives raise or lower the signal
Outline: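 HepaRG cells exposed in duplicate for 48 h in serum-free induction medium to eight half-log concentrations up to 100 uM in 0.5% DMSO. ABCB1 mRNA quantified by qRT-PCR, normalised to ACTB, GAPDH and POLR2A; fitted bidirectionally versus DMSO.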

[14] = read-out: growth arrest and DNA damage 45 (GADD45B), GADD45B (gene 4616); test: LTEA_HepaRG_GADD45B: Life Technologies and Expression Analysis (LTEA) Assay for growth arrest and DNA damage 45 (GADD45B) using HepaRG (AID 2283461); details: mRNA level, 48 h; actives raise or lower the signal
Outline: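 HepaRG, ~100,000 cells/well, 48 h plating; serum-free induction medium; cpd 100 uM top, half-log x8, 0.5% DMSO, duplicate, 48 h; lysis in RLT, RNA isolation, qRT-PCR; norm ACTB/GAPDH/POLR2A; bidirectional fit vs DMSO.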

[15] = read-out: ABC Transporter (ABCC3), ABCC3 (gene 8714); test: LTEA_HepaRG_ABCC3: Life Technologies and Expression Analysis (LTEA) Assay for ABC Transporter (ABCC3) using HepaRG (AID 2283462); details: mRNA level, 48 h; actives raise or lower the signal
Outline: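 Human HepaRG, 48 h dosing, 8-pt half-log series from 100 uM, 0.5% DMSO vehicle, duplicates. ABCC3 mRNA by TaqMan qRT-PCR, housekeeping-normalized; bidirectional curve fit vs DMSO.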

[16] = read-out: ABC Transporter (ABCB11), ABCB11 (gene 8647); test: LTEA_HepaRG_ABCB11: Life Technologies and Expression Analysis (LTEA) Assay for ABC Transporter (ABCB11) using HepaRG (AID 2283463); details: mRNA level, 48 h; actives raise or lower the signal
Outline: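 Differentiated human HepaRG cells in serum-free induction medium, dosed in duplicate for 48 h. Eight-point half-log series from 100 uM in 0.5% DMSO; ABCB11 mRNA by qRT-PCR, normalized to ACTB, GAPDH, POLR2A, fitted bidirectionally versus DMSO.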

[17] = read-out: ABC Transporter (ABCC2), ABCC2 (gene 1244); test: LTEA_HepaRG_ABCC2: Life Technologies and Expression Analysis (LTEA) Assay for ABC Transporter (ABCC2) using HepaRG (AID 2283464); details: mRNA level, 48 h; actives raise or lower the signal
Outline: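 HepaRG, 48 h post-plating; serum-free induction medium; cpd 8-pt, 100 uM top, half-log, 0.5% DMSO, duplicate, 48 h. Readout: ABCC2 mRNA by qRT-PCR, norm. ACTB/GAPDH/POLR2A. Bidirectional fit vs DMSO baseline.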

[18] = CEETOX_H295R_ESTRADIOL: CeeTox H295R High-throughput Steroidogenesis Assay for Estradiol (AID 2283440); details: actives raise or lower the signal;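 also: estradiol secreted into medium quantified by LC-MS/MS after dansyl derivatisation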
Outline: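 Estradiol secreted into the medium was measured by tandem mass spectrometry after liquid-liquid extraction and dansylation. Human H295R cells had been forskolin-primed (10 uM, 48 h) before a 48 h chemical exposure with 0.1% DMSO.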

[19] = CEETOX_H295R_ESTRONE: CeeTox H295R High-throughput Steroidogenesis Assay for Estrone (AID 2283441); details: actives raise or lower the signal;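 also: estrone secreted into medium measured by LC-MS/MS after dansyl derivatization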
Outline: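 H295R cells; 48 h forskolin (10 uM) prestimulation; 48 h compound exposure, 0.1% DMSO final. Medium estrone: MTBE extraction, dansyl derivatization, HPLC-MS/MS. Bidirectional fit vs DMSO.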

[20] = CEETOX_H295R_TESTO: CeeTox H295R High-throughput Steroidogenesis Assay for Testosterone (TESTO) (AID 2283457); details: actives raise or lower the signal
Outline: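 H295R, passage ≤10, 48 h dosing; media extracted with MTBE → HPLC-MS/MS for testosterone; 7-pt standard curve sets LLOQ/ULOQ; bidirectional fit vs DMSO; MTT viability same wells.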

Chain of Fatty acid synthase (Homo sapiens) (P49327 whole entry, looked up): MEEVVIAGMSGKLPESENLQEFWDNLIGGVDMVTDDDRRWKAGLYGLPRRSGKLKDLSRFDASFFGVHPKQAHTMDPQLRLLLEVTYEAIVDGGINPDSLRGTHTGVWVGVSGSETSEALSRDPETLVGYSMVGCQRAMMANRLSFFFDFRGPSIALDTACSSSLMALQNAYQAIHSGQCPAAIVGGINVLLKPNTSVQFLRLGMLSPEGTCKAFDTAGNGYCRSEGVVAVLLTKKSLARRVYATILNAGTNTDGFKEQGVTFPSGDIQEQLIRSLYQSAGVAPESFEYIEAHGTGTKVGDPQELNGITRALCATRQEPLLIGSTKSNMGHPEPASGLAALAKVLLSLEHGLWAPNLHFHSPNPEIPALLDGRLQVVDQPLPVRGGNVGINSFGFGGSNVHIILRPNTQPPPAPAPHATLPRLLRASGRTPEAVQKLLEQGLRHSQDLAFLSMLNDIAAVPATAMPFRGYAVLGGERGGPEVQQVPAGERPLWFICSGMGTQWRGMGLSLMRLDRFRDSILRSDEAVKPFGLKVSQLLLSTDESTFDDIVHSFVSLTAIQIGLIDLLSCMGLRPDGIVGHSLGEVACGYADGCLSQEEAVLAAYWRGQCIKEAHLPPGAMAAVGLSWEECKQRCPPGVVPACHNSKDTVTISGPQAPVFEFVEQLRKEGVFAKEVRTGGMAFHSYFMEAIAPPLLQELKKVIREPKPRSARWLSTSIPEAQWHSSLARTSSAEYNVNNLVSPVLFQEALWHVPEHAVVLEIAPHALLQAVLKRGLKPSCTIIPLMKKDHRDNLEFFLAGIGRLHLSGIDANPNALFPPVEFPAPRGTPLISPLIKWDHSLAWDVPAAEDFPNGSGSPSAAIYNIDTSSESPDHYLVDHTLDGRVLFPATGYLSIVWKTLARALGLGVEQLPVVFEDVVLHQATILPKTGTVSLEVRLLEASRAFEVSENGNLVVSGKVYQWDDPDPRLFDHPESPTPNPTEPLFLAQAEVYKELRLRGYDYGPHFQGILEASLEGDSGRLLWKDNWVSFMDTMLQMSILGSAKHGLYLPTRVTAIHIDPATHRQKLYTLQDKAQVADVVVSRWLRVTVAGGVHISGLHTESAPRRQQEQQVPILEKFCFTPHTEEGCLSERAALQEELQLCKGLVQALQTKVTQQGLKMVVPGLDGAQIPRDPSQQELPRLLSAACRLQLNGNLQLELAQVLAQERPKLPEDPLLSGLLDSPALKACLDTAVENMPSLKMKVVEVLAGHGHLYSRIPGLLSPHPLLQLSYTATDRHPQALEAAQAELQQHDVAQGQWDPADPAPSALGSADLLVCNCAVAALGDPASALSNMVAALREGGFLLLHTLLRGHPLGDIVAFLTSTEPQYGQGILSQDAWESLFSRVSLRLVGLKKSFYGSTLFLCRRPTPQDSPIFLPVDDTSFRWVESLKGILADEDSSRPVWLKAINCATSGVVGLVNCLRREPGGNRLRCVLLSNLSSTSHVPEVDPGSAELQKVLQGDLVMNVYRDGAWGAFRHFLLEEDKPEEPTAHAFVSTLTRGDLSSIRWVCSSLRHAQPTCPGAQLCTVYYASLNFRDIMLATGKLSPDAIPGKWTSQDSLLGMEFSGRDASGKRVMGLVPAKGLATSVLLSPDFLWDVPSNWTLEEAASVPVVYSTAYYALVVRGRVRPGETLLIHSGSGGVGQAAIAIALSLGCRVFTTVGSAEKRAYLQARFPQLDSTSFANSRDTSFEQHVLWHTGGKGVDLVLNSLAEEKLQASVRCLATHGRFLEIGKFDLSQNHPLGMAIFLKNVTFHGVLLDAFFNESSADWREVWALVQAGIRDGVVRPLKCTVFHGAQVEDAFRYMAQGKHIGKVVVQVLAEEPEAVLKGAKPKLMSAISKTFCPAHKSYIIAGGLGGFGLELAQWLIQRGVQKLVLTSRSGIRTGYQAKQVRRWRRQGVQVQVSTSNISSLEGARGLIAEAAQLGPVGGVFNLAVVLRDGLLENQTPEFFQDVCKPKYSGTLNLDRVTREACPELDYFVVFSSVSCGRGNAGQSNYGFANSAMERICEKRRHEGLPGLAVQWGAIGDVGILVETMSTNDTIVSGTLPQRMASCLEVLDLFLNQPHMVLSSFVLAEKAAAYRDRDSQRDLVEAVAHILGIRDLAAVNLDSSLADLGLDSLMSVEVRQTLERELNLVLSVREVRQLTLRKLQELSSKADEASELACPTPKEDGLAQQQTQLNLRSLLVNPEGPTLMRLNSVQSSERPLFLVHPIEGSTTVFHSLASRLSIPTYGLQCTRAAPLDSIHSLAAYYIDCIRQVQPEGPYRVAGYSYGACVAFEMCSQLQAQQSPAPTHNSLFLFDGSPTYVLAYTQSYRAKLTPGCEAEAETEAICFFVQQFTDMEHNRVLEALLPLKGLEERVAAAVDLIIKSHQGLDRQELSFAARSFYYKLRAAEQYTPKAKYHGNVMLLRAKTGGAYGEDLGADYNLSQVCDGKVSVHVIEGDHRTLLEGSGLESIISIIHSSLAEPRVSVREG

| Structure (SMILES) | outcome [1] | outcome [2] | outcome [3] | outcome [4] | outcome [5] | outcome [6] | outcome [7] | AC50 [8] | outcome [9] | outcome [10] | outcome [11] | outcome [12] | outcome [13] | outcome [14] | outcome [15] | outcome [16] | outcome [17] | outcome [18] | outcome [19] | outcome [20] |
| --- | --- | --- | --- | --- | --- | --- | --- | --- | --- | --- | --- | --- | --- | --- | --- | --- | --- | --- | --- | --- |
| Nc1ccn([C@@H]2O[C@H](CO)[C@@H](O)[C@@H]2O)c(=O)n1 | inactive | inactive | inactive | inactive | inactive | inactive | inactive | 77.3 µM (active) | inactive | inactive | inactive | inactive | inactive | inactive | inactive | inactive | inactive | – | – | – |
| C=CN1CCCC1=O | inactive | inactive | inactive | inactive | inactive | inactive | inactive | 50 µM (active) | inactive | inactive | inactive | inactive | inactive | inactive | inactive | inactive | inactive | – | – | – |
| CCCC(CCC)C(=O)O | inactive | inactive | inactive | inactive | inactive | inactive | inactive | 64.3 µM (active) | inactive | inactive | inactive | inactive | inactive | inactive | inactive | inactive | inactive | – | – | – |
| CCCCCCCCCCCCCCO | inactive | inactive | inactive | inactive | inactive | inactive | inactive | 50 µM (active) | inactive | inactive | inactive | inactive | inactive | inactive | inactive | inactive | inactive | inactive | inactive | – |
| NC(N)=O | inactive | inactive | inactive | inactive | inactive | inactive | inactive | 81.8 µM (active) | inactive | inactive | inactive | inactive | inactive | inactive | inactive | inactive | inactive | – | – | – |
| CCN(CC)C(=S)SSC(=S)N(CC)CC | inactive | inactive | inactive | inactive | inactive | inactive | inactive | 51 µM (active) | inactive | inactive | inactive | inactive | inactive | inactive | – | inactive | inactive | inactive | inactive | inactive |
| O=C(O)c1ccc2c(c1)nc(C(=O)NC1CCN(C3CC3)CC1)n2Cc1cc(-c2ccc(Cl)s2)on1 | inactive | inactive | inactive | inactive | inactive | inactive | inactive | 12 µM (active) | inactive | inactive | inactive | inactive | inactive | inactive | inactive | inactive | inactive | – | – | – |
